Over roughly 25,000 sequences, “ln(normalized median fluorescence intensity)” has its median near 9.7; the highest 2% begin near 11. Shown is part of a subset that was picked to be rich in the highest values.
System: PfAP2-HC AP2 domain (GST-tagged)
Test: gcPBM binding intensity (ln(normalized median fluorescence intensity)); higher = stronger DNA binding
Outline: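 Binding intensity is defined as the maximum Masliner-normalised natural-log median intensity across replicate spots for either probe orientation. It was measured on an Agilent 4 × 180k array of primer-extended double-stranded 36-bp intergenic genomic probes and negative controls, to which GST-tagged P. falciparum DNA-binding domains made in E. coli were applied for 1 h in 1× PBS with 1% milk, 0.2 mg/ml BSA, 0.5% salmon testes DNA and 0.03% Triton X-100. Detection was by Alexa488 anti-GST antibody and scanning at 488 nm.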

Sequence	gcPBM binding intensity (ln)
ATTTATTTTTTACATTGTACATATTTATTCCTTTTA [XGTACX_site8028]	9.95
TAGAAGCATGGACACACACACATACATACCCATACA [CACACA_site4916]	11.2
AAGTTTTATATTTATTAAATTTTTTTTTTTCCTTTT [XGTACX_negctrl_site184]	9.2
TTTTTATGTTATCAAATAAATATAAATATAATTCAT [CACACA_negctrl_site1522]	9.32
AAAACAGACAAACACACACACACATATATATATATA [CACACA_site3393]	10.6
CATATACATACACATACACACATACACCCATACACA [CACACA_site8514]	10.2
TAGGGATTATACCACACACACATACACATAAATATA [CACACA_site3178]	10.3
TATATATAGAAACACACACACATATATATATATATA [CACACA_site773]	10.5
TTATTGTAAATATATGCATGTGCAAAATGAAAAAAA [TGCATGCA_site399]	9.69
TATATATATAAATACACACACACACCGATATATATA [CACACA_site5408]	10.5
TATACATATATATACACACACACATATATATATATA [CACACA_site1299]	10.1
AAAAAAAACAGACACACACACATACAAAATATATAT [CACACA_site1449]	10.7
GGATTTATTATATATACACACATACATATATATATA [CACACA_site8669]	9.88
ATATATTTTTAGCACAGTACAATATAATTAAATATA [XGTACX_site6779]	9.62
TGTTGTAACAAAAGTACACACACATTTCTATAAATT [CACACA_site8894]	9.86
TGGTAATACCCATACACACACACATACCCATATATA [CACACA_site5509]	10.3
ATAATTAACAAATACACACACACACCCCCACAAAAA [CACACA_site518]	10.9
CACGCATACAGACACACACACACACGGATATAAATA [CACACA_site6445]	11.6
TGACATAAATTTAATACACACACAAAGAAAAAAAAA [CACACA_site9354]	10.2

Sequence	gcPBM binding intensity (ln)
CTAAAACAATAAATCACACATACATAGGATAATATA [CACACA_site4247]	9.81
AAAACAAATATATTAACACACAAACATATAAACAAA [CACACA_site6052]	10.4
ATAGCATATATTTTTTGTACATATGTTATATATATA [XGTACX_site2184]	9.66
AGATAGCTATTAAAAAGTACAAAAAAATATATATAT [XGTACX_site6289]	9.71
AAAATATATTAAGGCACACACATACATATTTATATA [CACACA_site7707]	10.2
AAAAAAAAAAAACACACACACATATATATATATATA [CACACA_site732]	11.1
TAATTTTTTAGACACACACACATATAAATATAAATA [CACACA_site6195]	10.8
TTGTGTACATATTAAGTGCATATATATATATATATA	10.4
ACCATATAAATAAACACACACACACGGATATAAATA [CACACA_site7157]	10.6
TTTAATTTATATTTTGTGCACATCTTATTATATATA [GTGCAC_site9630]	9.88
CAAAGATATATAAACACACAAATATAACATATATAC [CACACA_site7395]	9.99
TTAAGTCCGTTAACAGTGCATTTTTTCTTTTATGTA [GTGCAC_site9867]	9.58
AATTTCTACTATTGTATGCACTTTCATACATACATA [GTGCAC_site9924]	9.92
TCTTTATTATTCGCCACACACATATATATATATATA [CACACA_site3077]	10.1
AACCACAGACATATAACACACATATACAATATATAT [CACACA_site5142]	10.4
AAAAAAAAAAAAAATACACACACACCGATATATATA [CACACA_site8142]	10.6
TAATTATGCGGACACACACACACACCCAACTAAAAA [CACACA_site5427]	10.9
TGCATATACTCAAGCACACATATATATATATATATA [CACACA_site4733]	9.71
AAAAATGAATTATTTTGTACATATATATATATATAT [XGTACX_site3410]	9.74

Sequence	gcPBM binding intensity (ln)
TAATTTTTTTTAAACACACACATTACATTCAAAAAT [CACACA_site127]	10.1
ATTACATACACGCGCACACACAAAAAAAAAAAAAAA [CACACA_site1334]	9.98
TATATGTTAATTTTTTTTTTTTTTTTTTTTTTTATA [CACACA_negctrl_site62]	9.26
TATATATATATATGTAGTACTCAATATTGTAGATTA [XGTACX_site3856]	9.64
AATATTGTATATAATAAACACACAATATTAAAAATA [CACACA_site8262]	10.1
TAAAACAAAATAACATGTACAAAAAAAAAAAAAAAA [XGTACX_site2915]	9.24
GTAATACACAGACACACACACATACACATATTTATA [CACACA_site7313]	10.5
AAAAATTTGGCATACACACACACACCCACACCCACA [CACACA_site587]	10.4
AACTATAACTAAAAAAATCACATAAAATATTTTATT [TGCATGCA_negctrl_site363]	9.46
AAAGAACAAATAAAACATAAAATAATATATATAGAT [CACACA_negctrl_site1764]	10.1
AAATTACAAATACAAACACACAAATGTTTTTCATTC [CACACA_site3552]	9.77
AAATATAAATGGTAATACACATACACACACACATAC [XGTACX_negctrl_site459]	10.5
TAAAAAAAAAAAAATACACACACACCGATATATATA [CACACA_site8498]	10.7
AAAAAAATAAGACACACACACAAAAAAATAAAAATA [CACACA_site6357]	10.6
ATAATCCTGAAACACACACACACACCCATAAATAAA [CACACA_site481]	11.1
CATAGATACATACACGCACACACATATATATATATA [CACACA_site13]	10.3
AAAAAATAGTGGTATGCATGTCCCTTGTATTTTCTT [TGCATGCA_site587]	9.63
TTTTAAATTTAATTTACACACTTTTCATAGCATTGA [CACACA_site3794]	9.61
ATAAATATGGAGCACACACACATAAACATACATATA [CACACA_site421]	11.1
